From ChEMBL document CHEMBL3988442, “University of Dundee, Small-Polar-MMV Screening Library” (2021) come the findings set out here.

Each structure is given as a SMILES string. The whole screen tested about 48,000 compounds, of which about 13,000 (27%) showed an effect of 50% or more. Some of the results follow.

In this experiment the test system is Wolbachia pipientis. As to the kind of experiment: Anti-Wolbachia Cell-Based Screen. In kind it is functional. More on the design: scale not given: in the data most compounds retested in dose-response had high values. As to conditions: 5 µM.
Consider `CCc1nc(C2CCCN2CCc2ccccn2)no1` (configuration not stated), for which the “Percent Effect” value is given as 17.85%. With `Cn1ccnc1CN1CC[C@@H](NS(C)(=O)=O)[C@@H]1Cc1ccccc1.O=C(O)C(F)(F)F`, the “Percent Effect” value amounted to 9.127%. On to `CCN(C)S(=O)(=O)N1CCC(C(O)c2ccc(Cl)cc2)CC1` (configuration not stated), for which the “Percent Effect” value is reported as 1.239%. `Cc1nc(N(C)C)nc2c1COCC21CCN(C(=O)C2CC2)C1` (configuration not stated): the “Percent Effect” value is reported as 112%. For `CCn1nc(CC(C)C)cc1C(=O)NCCCN1CCOCC1`, the “Percent Effect” value came to 125.1%. As to `Cc1cc(C)n(C2CCN(S(C)(=O)=O)CC2)n1`, the “Percent Effect” value worked out at 88.3%. For the molecule `O=C(NCCc1cccnc1)c1ccc2nccn2c1`, the “Percent Effect” value is on record as -5.38%. `COc1ccc(-n2ccc(CNCc3ccc(OC)c(O)c3)n2)cc1`: the “Percent Effect” value is -11.8%.

Turning to `O=C(NC[C@H]1OC[C@@H](NCc2ccccn2)[C@@H]1O)c1ccncc1`, the “Percent Effect” value was -10.69%. For `Cc1cnn(C2CN(CC(=O)NCC3(c4ccccc4)CC3)C2)c1`, the “Percent Effect” value was -47.8%. Take `CN(Cc1cc(Br)cn1C)C(=O)Cc1cccnc1`: the “Percent Effect” value was -0.2173%.

Regarding `COc1ccccc1OC1(C(=O)O)CCN(c2nccnc2C)CC1`, the “Percent Effect” value is -2.671%.

On to `O=C1CCN(C(=O)C2(c3ccc(Br)cc3)CC2)CCN1`, for which the “Percent Effect” value is recorded as 3.303%.

As to `COc1cccc(N2CCC(N3CCOC(C(F)(F)F)C3)CC2)c1` (configuration not stated), the “Percent Effect” value is listed as 11%.

In the case of `COCC(=O)N(C)Cc1nc(N(C)C)ncc1-c1ccncc1`, the “Percent Effect” value turned out to be 115.9%. For `CC(C)CN(Cc1ccsc1)C(=O)CCCn1cncn1`, the “Percent Effect” value came to 5.825%. `O=C(Cc1ccccc1Cl)Nc1ccn(CCN2CCOCC2)n1`: the “Percent Effect” value is -48.65%.

As to `CC(C)Nc1ncnc2c1CCN(C(=O)Cc1ccccn1)CC2.O=C(O)C(F)(F)F`, the “Percent Effect” value stood at 17.78%. Regarding `COc1ccc(Cl)cc1NCC(=O)NCCNc1ncccn1`, the “Percent Effect” value is reported as 100.4%. With `Cc1ccc(CN(c2cc(C)nc3nc(C(F)(F)F)nn23)C2CC2)cc1`, the “Percent Effect” value was 24.27%. As to `COCCOc1ncccc1CNCc1c(C)nn(C)c1N(C)C`, the “Percent Effect” value was 5.631%. For the molecule `COc1ccc(CN2CCN(Cc3nccn3C)C(C)C2)cc1F` (configuration not stated), the “Percent Effect” value is 3.11%. Regarding `Cc1ccc(F)cc1NC(=O)NCC(C)N1CCOCC1` (configuration not stated), the “Percent Effect” value was found to be 9.148%. The result for `O=C(O)C(F)(F)F.O=C(c1ccc(F)cc1)N1CCC2(CC1)CC(N1CCOCC1)C2` reads 98.46%; that for `CN(CCc1ccccn1)S(=O)(=O)N1CCCC1c1ccco1` (configuration not stated), 10.93%; that for `COCCN1CCCn2cnc(CNC(=O)N(C)C)c2C1.O=C(O)C(F)(F)F.O=C(O)C(F)(F)F`, -21.14%. With `CCOCC1CN(C(=O)c2cccs2)Cc2cnn(CC3CC3)c21` (configuration not stated), the “Percent Effect” value worked out at 108.8%. `COc1c(C)cc(CNCc2ccnc(N3CCOCC3)c2)cc1C.Cl`: the “Percent Effect” value is on record as 93.56%. On to `Cc1cccc(NC2CCN(C(=O)Nc3cc(C)on3)CC2)n1`, for which the “Percent Effect” value was -9.175%. With `CCC(=O)N1CCC2(COCc3cnc(NCc4ccco4)nc32)C1` (configuration not stated), the “Percent Effect” value is on record as 102.3%. As for `COc1cccc(C(=O)N2CCN(C(=O)CCCc3cn[nH]c3)CC2)c1`, the “Percent Effect” value amounted to -9.764%. With `CCSCCNc1nc(-c2ccccn2)nc2c1c(C)nn2C`, the “Percent Effect” value is recorded as -9.72%. Take `CN(CCOCC(F)(F)F)CC1CCN(CCO)CC1`: the “Percent Effect” value stood at -6.866%.

As to `CC(C)NC(=O)CCNC(=O)Nc1cnn(-c2ccccc2Cl)c1`, the “Percent Effect” value was found to be -14.09%. For `O=C(NCc1ccco1)[C@@H]1C[C@H]2OCC[C@H]2N(c2ncc(F)cn2)C1`, the “Percent Effect” value is on record as 12.25%. For the molecule `Cc1cnc(C)c(N2CCN(Cc3ccc(C)c(C)c3)CC2)n1`, the “Percent Effect” value is on record as -24.43%. The result for `CCn1cnnc1CCNC(=O)C(C)(C)c1cccc(Cl)c1` reads -6.534%; that for `CCCNC(=O)N1CCC(Oc2cc(C)ccc2F)(C(=O)O)CC1`, -9.891%; that for `CN(C)CCOCC1CN(Cc2ccccn2)Cc2nnn(C)c21.O=C(O)C(F)(F)F.O=C(O)C(F)(F)F.O=C(O)C(F)(F)F` (configuration not stated), 99.25%. The value for `COc1ncccc1NC(=O)NCC(O)c1ccc(F)cc1F` (configuration not stated) was 0.8108%. Regarding `Cc1ccc(CN2CCc3c(C(=O)N(C)C)nn(C)c3C2)s1.O=C(O)C(F)(F)F`, the “Percent Effect” value worked out at -3.635%.

In the case of `COCC1CN(S(=O)(=O)C2CC2)Cc2ncn(CC3CC3)c21` (configuration not stated), the “Percent Effect” value is listed as 93.96%. Turning to `CCc1n[nH]c(C2CN(C(=O)c3cnc(C)nc3CC)CCO2)n1` (configuration not stated), the “Percent Effect” value worked out at 106.1%. For the molecule `Cc1noc(-c2ccc(N[C@H]3CCCCNC3=O)nc2)n1`, the “Percent Effect” value is -0.1994%. With `COc1ccc(NC(=O)NC(C)c2nc[nH]n2)cc1` (configuration not stated), the “Percent Effect” value is given as -2.331%. The value for `COCCN1CCC(CNC(=O)Nc2ccc(F)c(Cl)c2)C1` (configuration not stated) was -3.47%.

Turning to `CCOc1ccccc1OC1CCN(C(=O)c2nc(=O)[nH][nH]2)CC1`, the “Percent Effect” value is on record as -16.56%. As for `COCCn1cc(C(=O)N2CCCC2c2cccc(F)c2)ccc1=O` (configuration not stated), the “Percent Effect” value was 1.276%.

As to `O=C(Nc1cnc2n1CCCC2)c1cccc(OCC(F)(F)F)c1`, the “Percent Effect” value was -7.584%. For the molecule `Cc1cnn(CC2CN(c3ncnc4c3CCC4)CCO2)c1` (configuration not stated), the “Percent Effect” value is -34.52%.

As to `CCOCc1nc2c(c(NC(CC)c3ccncc3)n1)CCNCC2` (configuration not stated), the “Percent Effect” value was -23.76%. In the case of `CCN1Cc2nc(OC)c(CNC(=O)C3CCS(=O)(=O)CC3)cc2C1=O`, the “Percent Effect” value was found to be 82.23%. With `O=C(c1cccc2c1OCCO2)N1CCCC1Cn1cccn1` (configuration not stated), the “Percent Effect” value is listed as 5.303%. The result for `COc1ccc(CN2CCO[C@H]3CN(C4CCCC4)CC[C@H]3C2=O)cc1.O=C(O)C(F)(F)F` reads 4.442%; that for `CC1CN(C(=O)C2(c3ccc(F)cc3F)CCOCC2)CCO1` (configuration not stated), -18.6%; that for `CC(NC(=O)NCCn1ccnc1)c1ccc2c(c1)NC(=O)CO2` (configuration not stated), -0.9133%. As to `O=C(NCC1CC1)[C@@H]1CC[C@@H]2[C@@H](CCN2CCOCc2ccccc2)O1`, the “Percent Effect” value is on record as -46.75%. On to `CCS(=O)(=O)Nc1ccc2[nH]c(C3CCC3)nc2c1`, for which the “Percent Effect” value was found to be 5.664%. The value for `Cn1c(Cn2ccnc2)nnc1C1CCN(C(=O)C2(C)CC2)CC1` was 6.343%; that for `Cc1nn(Cc2ccccc2)c(C)c1CNC1CCc2ncnn2C1` (configuration not stated) was 117.1%; that for `Cc1nc(-c2nc(C(=O)N3CCOCC3)c3ccccn23)cn1C(C)C` was -8.689%. The value for `CCc1ccc(C2CCCCCN2C(=O)CNC(=O)NC2CC2)o1` (configuration not stated) was -27.64%.

With `CN(CCCc1ccccc1)Cc1nc2c(cnn2C)c(=O)[nH]1`, the “Percent Effect” value was -1.148%. Regarding `CC1(C(=O)N2CCOCC2)CNCCO1.Cl` (configuration not stated), the “Percent Effect” value stood at 81.13%. For the molecule `CNc1cc(CCNS(=O)(=O)c2ccccc2)nc(-c2ccccn2)n1`, the “Percent Effect” value was 105%. For the molecule `Cc1cccc(C(=O)N2CCN(CCOC(C)C)CC2)n1`, the “Percent Effect” value is 2.598%. Take `COc1ccccc1OCCC(=O)NCc1ncc(C)c(OC)c1C`: the “Percent Effect” value turned out to be -4.89%.

Turning to `O=C(c1ccc[nH]1)N1Cc2nccn2CC(COc2cccnc2)C1` (configuration not stated), the “Percent Effect” value was 86.9%. As for `Cc1cc(C(=O)N2C[C@H](C(C)C)[C@@H](N(C)C)C2)cs1`, the “Percent Effect” value came out at 81.51%. The result for `Fc1cccc(C(NCc2ncc[nH]2)c2ccccc2)c1` (configuration not stated) reads -7.792%; that for `COc1cccc(Cl)c1C(C(=O)O)N(C)Cc1c(C)n[nH]c1C` (configuration not stated), -23.52%; that for `COCc1ccccc1CNc1nnc(C)c(C)c1C#N`, -9.449%. The value for `CC(C)CS(=O)(=O)N1C[C@H]2C[C@H](C(=O)NCc3ccccc3)[C@@H](C1)O2` was 6.255%; that for `Cc1nc(N)c2ccc(C3CCCCN3)nc2n1.Cl` (configuration not stated) was 107.4%; that for `CNC(=O)NC(=O)C(C)N1CCCc2cc(OC)ccc2C1` (configuration not stated) was -11.16%. Regarding `CC(SCCNS(=O)(=O)c1cnn(C)c1)c1cccs1` (configuration not stated), the “Percent Effect” value was 10.16%. For the molecule `O=C(NCc1cccnc1)c1ccc2nccn2c1`, the “Percent Effect” value is listed as 107.5%. The value for `O=C(CC1Cn2ncnc2NC1=O)Nc1ccccc1` (configuration not stated) was 119.2%; that for `CC(C)[C@@H]1CN(C(=O)NCc2ccco2)C[C@H]1N(C)C` was -15.37%; that for `NS(=O)(=O)c1ccc(NCc2ccccc2F)cc1C(F)(F)F` was -7.773%. For `Cc1cnn(CC2CCCN2C(=O)c2ccc3[nH]c(=O)[nH]c3c2)c1` (configuration not stated), the “Percent Effect” value was determined as 143.3%.

Regarding `CCN(Cc1ccncc1)Cc1c[nH]nc1-c1ccc(F)cc1`, the “Percent Effect” value was -6.114%.

With `O=S(=O)(Cc1cccc2cccnc12)NC(CO)c1ccco1` (configuration not stated), the “Percent Effect” value turned out to be -8.128%. In the case of `O=c1[nH]c(NCc2cccc(-c3ccccc3)c2)nc2c1CCNC2`, the “Percent Effect” value came out at -0.2023%. As for `COc1ccc2[nH]c(C(=O)NCC3(N)CCCC3)cc2c1`, the “Percent Effect” value is 112.8%.

For `Cc1nc(C)c2c(n1)CCN(Cc1nccn1C)CC2.O=C(O)C(F)(F)F`, the “Percent Effect” value came out at 102.7%.

As to `c1nnc(Nc2cncc(C3CCCN3CC3CC3)n2)s1` (configuration not stated), the “Percent Effect” value was 143.4%. For `Cc1ccc(NC2CCN(C(=O)CCc3c(C)noc3C)CC2)nn1`, the “Percent Effect” value was determined as 116%. Consider `Cc1nnc([C@]23COC[C@H]2CN(Cc2cnn(C)c2)C3)o1.O=C(O)C(F)(F)F`, for which the “Percent Effect” value is recorded as -19.13%.

`Cc1ccoc1-c1nnc(CNCC2CCCN2c2cccnn2)o1` (configuration not stated): the “Percent Effect” value is 10.61%. For the molecule `Cc1ccc(C(=O)N2CCc3c(CNc4ncccn4)cncc3C2)o1.Cl`, the “Percent Effect” value came to 96.21%. In the case of `O=c1n(CCNCc2ccc3ccccc3c2)nc2ccccn12`, the “Percent Effect” value was 96.37%. On to `CN(C)c1nc(NCc2cccnc2N)ncc1F`, for which the “Percent Effect” value is given as 20.84%. With `Cc1noc(C)c1C(=O)N1C[C@@H]2CCCO[C@@H]2[C@H](N(C)C)C1`, the “Percent Effect” value was 3.092%.

For the molecule `CCOCC(O)CN1CCN(C(=O)c2ccccc2Cl)CC1` (configuration not stated), the “Percent Effect” value is -0.07038%.

Consider `CCNC(=O)NC(=O)CN1CCOC(c2cccc(Br)c2)C1` (configuration not stated), for which the “Percent Effect” value is -11.97%. For `O=C(Cc1ccco1)N1C[C@H]2CCC[C@@]2(COc2cccnc2)C1`, the “Percent Effect” value is given as -23.92%. Take `Cc1cc(C)c2nc(CN3CCC(CN)CC3)cc(O)c2c1`: the “Percent Effect” value is recorded as -3.326%. For the molecule `CC(C)CN1CCC2(C1)CN(S(=O)(=O)c1cn(C)cn1)C2.O=C(O)C(F)(F)F.O=C(O)C(F)(F)F`, the “Percent Effect” value was determined as 81.89%.

`CNC(=O)[C@H]1CC[C@@H]2[C@@H](CCN2CCOCc2ccccc2)O1.O=C(O)C(F)(F)F`: the “Percent Effect” value was 2.484%. `CCc1cc(O)nc(C2CCCN2C(=O)COC)n1` (configuration not stated): the “Percent Effect” value amounted to 126%.

Turning to `CN(C(=O)C1CCCCC1)[C@@H]1CCC[C@@H](N2CCOCC2)[C@@H]1O`, the “Percent Effect” value is 5.741%.
